Structures are written as SMILES. About 1,100 (1.7%) of roughly 63,000 compounds were called active. Cut-off read from the data, not from the text of the source: active = cytotoxicity above about 50%; inactive = the rest. Many of the other results were omitted from the sample, so actives are more common in it than they were. Measured potencies and affinities stand elsewhere.

The nature of the assay: cytotoxicity in HPDE-C7 cells, cell-based, fluorescence, HTS (AID 430).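 Note: cells exposed to compound for 48 hours before viability readout; 0% = vehicle and 100% = reference cytotoxic drug.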 Particulars: HPDE-C7 pancreatic duct cells viability, at 10 µM, hits give high values.
As for `c1ccc2c(c1)Cn1nnnc1-2`, the cytotoxicity was 1.3% (inactive).
As for `CCOc1ccc2ccccc2c1C(=O)N1CCOCC1`, the cytotoxicity was 2.5% (inactive).
On to `COc1ccc(Cl)cc1N1CC(C(=O)Nc2nccs2)CC1=O` (stereo not drawn), for which the cytotoxicity is 2.4% (inactive).
`C=CCOc1ccc(/C(O)=C2/C(=O)C(=O)N(CCN3CCOCC3)C2c2ccc(C)cc2)cc1` (stereo not drawn): the cytotoxicity is -1.1% (inactive).
The figure for `O=C(CCS(=O)(=O)c1ccccc1)Nc1nc2c(s1)COc1ccccc1-2` is 98.3% (active); for `CCc1nnc(NC(=O)CSc2nc(C)c3c(c2C#N)CCCC3)s1` it is 76.3% (active); for `CC(=O)O[C@H]1C(=O)[C@]2(C)[C@H]([C@H](OC(=O)c3ccccc3)[C@]3(O)C[C@H](OC(=O)[C@H](O)[C@@H](NC(=O)c4ccccc4)c4ccccc4)C(C)=C1C3(C)C)[C@]1(OC(C)=O)CO[C@@H]1C[C@@H]2O` it is 72% (active).
With `Cc1nc2ccccc2c2oc(C(=O)N3CCc4ccccc43)cc12`, the cytotoxicity was 0.3% (inactive).
For `O=C(O)CCc1cc(I)c(Oc2ccc(O)c(I)c2)c(I)c1`, the cytotoxicity is 92.3% (active).
As for `Cc1ccc(N2C(=O)CC(N(O)C3CC(=O)N(c4ccc(C)cc4)C3=O)C2=O)cc1` (stereo not drawn), the cytotoxicity was 14.1% (inactive).
Regarding `COc1cc2[nH]c(=O)n(CCC(=O)N3CCN(c4cccc(C)c4C)CC3)c(=O)c2cc1OC`, the cytotoxicity was 0.4% (inactive).
Turning to `COc1ccc(-c2[nH]ncc2-c2cnc(C)s2)c(O)c1`, the cytotoxicity is 6.4% (inactive).
`CCSC1=C(C#N)C(c2cccs2)C(C(=O)OC)=C(C)N1` (stereo not drawn): the cytotoxicity was 13.4% (inactive).
Turning to `CCCOc1c(OC)cccc1C1CC(=O)Nc2cc(OC)c(OC)c(OC)c21` (stereo not drawn), the cytotoxicity is 10.7% (inactive).
For the molecule `COc1ccc(-c2oc3ncnc(NCCCN4CCOCC4)c3c2-c2ccc(OC)cc2)cc1`, the cytotoxicity is 67.3% (active).
The figure for `CCc1ccc2[nH]c(=O)c(CN(Cc3ccc(OC)cc3)Cc3nnnn3CCOC)cc2c1` is 9.3% (inactive).
In the case of `Cc1ccc(-c2noc(CSc3nc(N)cc(N)n3)n2)cc1`, the cytotoxicity was -1.6% (inactive).
Consider `CC1CCCCN1S(=O)(=O)c1ccc(NC(=O)c2cccs2)cc1` (stereo not drawn), for which the cytotoxicity is 52.1% (active).
Consider `N#C/C(C(N)=O)=c1/ccc2c(c1)N1C3=C(CCCC3)CC3CCCCC31N=2` (stereo not drawn), for which the cytotoxicity is 77.9% (active).
On to `O=C(Nc1ccc2nc(-c3ccc(Br)o3)[nH]c2c1)c1ccco1`, for which the cytotoxicity is 44.7% (inactive).
The result for `O=C(c1cc(-c2cccs2)on1)N1CCOCC1` reads -1.4% (inactive); that for `COc1ccc(N2CCN(Cc3cc(=O)oc4ccc(Cl)cc34)CC2)cc1`, -1.8% (inactive); that for `CN1CCN(S(=O)(=O)c2ccc(NC(=O)c3cccs3)cc2)CC1`, -7.7% (inactive).
The result for `COc1ccccc1CN1C(=O)CCC1(C)C(=O)NC1CCCCCC1` (stereo not drawn) reads -12.9% (inactive); that for `O=C(Nc1cc(C(=O)N2CCOCC2)cc(C(=O)N2CCOCC2)c1)c1cc(F)c(F)cc1Cl`, -14.6% (inactive).
On to `CN1CCN(CC(=O)N(Cc2c(C#N)c3ccccc3n2C)c2ccccc2)CC1`, for which the cytotoxicity is 2.3% (inactive).
Turning to `CCN1CCN(c2ncc(C(=O)Nc3ccccc3C(=O)OC)c3ccccc23)CC1`, the cytotoxicity was 25.8% (inactive).
For the molecule `CCCCCCCC(=O)OCC(=O)[C@@]1(O)CC[C@H]2[C@@H]3CCC4=CC(=O)CC[C@]4(C)[C@H]3[C@@H](O)C[C@@]21C`, the cytotoxicity was -1.9% (inactive).
As to `COc1ccc(S(=O)(=O)CCC(=O)Nc2c(C)n(C)n(-c3ccccc3)c2=O)cc1`, the cytotoxicity was -10.2% (inactive).
The figure for `COc1ccc(CN(C(=O)CSc2nnc(-c3ccccc3F)o2)c2ccc(F)cc2)cc1` is 6.6% (inactive).
With `CCOC(=O)c1[nH]c2c(c1C)C(=O)CC(c1ccc(OCC)c(OC)c1)C2` (stereo not drawn), the cytotoxicity was -5% (inactive).
Take `COCCNC(=O)c1cc2c(=O)n3cccc(C)c3nc2n1C`: the cytotoxicity was 52.8% (active).
For the molecule `O=C(Nc1ccccn1)c1ccc2ccccc2n1`, the cytotoxicity is -1.6% (inactive).
The result for `O=C(NCc1ccc2c(c1)OCO2)c1ccc(-c2ccc(Cl)cc2)o1` reads 53.5% (active).
The result for `N#Cc1ccccc1Cn1c(=O)n(Cc2ccc(C(=O)NCc3ccco3)cc2)c(=O)c2ccccc21` reads 7.9% (inactive); that for `Cc1ccc(-c2nnc(SCc3ccccc3F)o2)cc1`, 1.8% (inactive); that for `COc1cc(-c2cc(C(=O)N3CCN(c4ccccn4)CC3)c3ccccc3n2)cc(OC)c1OC`, 14.4% (inactive).
For `CCOC(=O)COc1cccc2c(=O)n(CC(=O)N3CCc4ccccc43)ccc12`, the cytotoxicity was -7.9% (inactive).
In the case of `COc1ccc(C/C(O)=C(\C#N)c2nc3ccccc3s2)cc1`, the cytotoxicity is 46.3% (inactive).
The result for `C/C=C/COC(=O)c1[nH]c2c(c1C)C(=O)CC(c1ccco1)C2` (stereo not drawn) reads 63.7% (active); that for `Cn1c(=O)n(C)c2cc(NS(C)(=O)=O)ccc21`, -29.4% (inactive).
`FC(F)(F)c1ccc2c(c1)nc1n2CCCC1`: the cytotoxicity is -20.5% (inactive).
On to `COc1ccc(CNC(=O)C2CC(c3ccc(F)cc3)=NO2)cc1` (stereo not drawn), for which the cytotoxicity was 1% (inactive).
As for `COc1cccc(C2=CC(c3cccc(OC)c3OC)n3nnnc3N2)c1` (stereo not drawn), the cytotoxicity is 71.4% (active).
Regarding `N#Cc1cc2c(nc1SCC(=O)NCc1ccc3c(c1)OCO3)CCCCC2`, the cytotoxicity is -27.8% (inactive).
The figure for `COc1ccccc1-c1cc(C(=O)NCc2ccc(Cl)cc2)no1` is -15.3% (inactive); for `COC(=O)C1=C(C)OC(N)=C(C#N)C1c1ccc(OC)c(OC)c1OC` (stereo not drawn) it is -14.9% (inactive).
In the case of `CC(C)(C)c1ccc(C(=O)CCCSC2=C(C#N)C(c3ccco3)C3=C(CCCC3=O)N2)cc1` (stereo not drawn), the cytotoxicity was 38.2% (inactive).
The result for `O=C(CN1CCN(Cc2ccccc2)CC1)Nc1ccc(Cl)cn1` reads 3.5% (inactive).
The figure for `OCCN(Cc1ccccc1)Cc1cccc(F)c1` is -3.2% (inactive); for `Cc1ccc2nc3ccc(N4CCN(C)CC4)nn3c(=O)c2c1` it is -2.8% (inactive).
For the molecule `Cc1c(C(=O)Nc2ccc(F)cc2)oc2ccc(S(=O)(=O)N3CCC4(CC3)OCCO4)cc12`, the cytotoxicity was 11.5% (inactive).
With `CCn1c(SCc2nc3ccccc3[nH]2)nnc1-c1ccccc1OC`, the cytotoxicity is -14.9% (inactive).
For the molecule `COc1ccccc1NC(=O)C1(C)Cc2ccccc2C(=O)O1` (stereo not drawn), the cytotoxicity is 10.1% (inactive).
With `Cc1ccc(C)c(OCC(=O)Nc2ccc3c(c2)OCO3)c1`, the cytotoxicity was -6.1% (inactive).
On to `C=CCn1c(N)c(C(=O)OC(C)(C)C)c2nc3ccccc3nc21`, for which the cytotoxicity was 8.7% (inactive).
Take `CCn1c(SCC(=O)N(C(C)C)C(C)C)nnc1-c1cc2ccccc2cc1O`: the cytotoxicity was -2.4% (inactive).
As for `Cc1cc(C(=O)NCCN2CCN(c3cccc(Cl)c3)CC2)n(-c2ccccc2)n1`, the cytotoxicity is 55.2% (active).
For the molecule `Cc1ccccc1NC(=O)N1CCCC(c2nc(-c3ccc(C(C)C)cc3)no2)C1` (stereo not drawn), the cytotoxicity was 33.3% (inactive).
`CCn1nc(NC(=O)c2ccncc2)c2cc3ccc(C)cc3nc21`: the cytotoxicity is -0.2% (inactive).
On to `C/C(=N\O)c1c(C)c2ccccc2n1C`, for which the cytotoxicity is -0.6% (inactive).
As for `COc1ccc(-c2nnc(-c3ccc(N)cc3)o2)cc1`, the cytotoxicity is 2.5% (inactive).
With `COc1ccc(OC)c(C2C=C(c3ccc(C)c(C)c3)Nc3nnnn32)c1` (stereo not drawn), the cytotoxicity is 10.4% (inactive).
As to `CC(=O)Nc1c(O)n(C)c2ccccc12`, the cytotoxicity was -20.2% (inactive).
Consider `Cc1cc(C)n(-c2nnc3n2N=C(c2c[nH]c4ccccc24)CS3)n1`, for which the cytotoxicity was 51.3% (active).
As to `Cc1[nH]n2c(=O)cc(C(C)(C)C)nc2c1-c1ccccc1`, the cytotoxicity is 76.6% (active).
Take `Cc1ccc(S(=O)(=O)NC2OC(=O)C(Cl)=C2Cl)cc1` (stereo not drawn): the cytotoxicity was 11.4% (inactive).
On to `O=C(NCCCN1CCCC1=O)NC12CC3CC(CC(C3)C1)C2`, for which the cytotoxicity is -16.8% (inactive).
The figure for `CCSC1=C(C#N)C2(CCCC2)C(C#N)=C(N)N1` is -1.6% (inactive).
For `N#CCCN(Cc1cccnc1)C(=O)c1ccc(S(=O)(=O)N2CCOCC2)cc1`, the cytotoxicity is -11% (inactive).
For the molecule `COc1ccccc1Oc1ccc(S(=O)(=O)N2CCOCC2)cc1S(=O)(=O)N1CCOCC1`, the cytotoxicity is -10.8% (inactive).
The figure for `CC[C@]1(O)CC2CN(CCc3c([nH]c4ccccc34)[C@@](C(=O)OC)(c3cc4c(cc3OC)N(C=O)[C@H]3[C@@](O)(C(=O)OC)[C@H](OC(C)=O)[C@]5(CC)C=CCN6CC[C@]43[C@@H]65)C2)C1` (stereo partly drawn) is 66.3% (active).
For `Cn1cc(C(=O)NCCN2CCN(c3cccc(Cl)c3)CC2)c2c3ccccc3n(C)c2c1=O`, the cytotoxicity is -12.1% (inactive).
For the molecule `O=C(COC(=O)CSCC(=O)N1CCCCC1)NCc1ccc(F)cc1`, the cytotoxicity is -5.4% (inactive).
The figure for `COC(=O)c1ccccc1NC(=O)c1ccc(COc2ccccc2)o1` is -7.8% (inactive).
The result for `COc1ccccc1-c1nnc2sc(-c3ccc(N(C)C)cc3)nn12` reads 44.4% (inactive); that for `O=C1CCCC2=C1C(c1cccc(Br)c1)n1nc(-c3ccco3)nc1N2` (stereo not drawn), -0.5% (inactive); that for `Cc1nc(NC(=O)CSc2nc3cccnc3n2C2CCCCC2)sc1C`, 9.2% (inactive).
As to `CN1CCN(CCCNC(=O)c2cc3c(-c4ccc(Cl)cc4)nn(C)c3s2)CC1`, the cytotoxicity is 13.3% (inactive).
Regarding `c1ccc(COc2ccc(Nc3ncnc4nc[nH]c34)cc2)cc1`, the cytotoxicity was -3.8% (inactive).
In the case of `CCc1nnc(NC(=O)c2cccc(OC)c2)s1`, the cytotoxicity is -1.7% (inactive).
The figure for `COC(=O)/C=C/S(=O)(=O)c1ccc(NC(C)=O)cc1` is 102% (active).
Consider `COc1cccc(CNC(=O)Cn2c(=O)oc3ccccc32)c1OC`, for which the cytotoxicity was -4.3% (inactive).
In the case of `COc1ccc(S(=O)(=O)C(C#N)c2nc3ccccc3nc2N2CCCCC2)cc1` (stereo not drawn), the cytotoxicity is -10.2% (inactive).
The figure for `CC(=O)Oc1cc2c(C(C)=O)coc2c2ccccc12` is 4.5% (inactive); for `Nc1nc(C(=O)N2CCOCC2)nn1S(=O)(=O)c1ccc(Cl)cc1` it is 2.7% (inactive).
The figure for `CN(Cc1ccccc1)Cc1nc2c(c(=O)n(C)c(=O)n2C)n1Cc1ccc(F)cc1` is -29.4% (inactive); for `COC(=O)c1ccc(Nc2cc(C)nc3nc(C)nn23)cc1` it is 5.7% (inactive).
With `CCOC(=O)C1CCN(Cc2ccc(O)c3ncccc23)CC1`, the cytotoxicity was 60.3% (active).
In the case of `Cc1ccc(Cn2c(=O)c3ccccc3n3c(CCC(=O)O)nnc23)cc1`, the cytotoxicity was 23% (inactive).
Take `O=C(O)c1ccccc1-c1ccccc1C(=O)NCc1ccco1`: the cytotoxicity is 0.7% (inactive).
Take `Cc1cc(NC(=O)c2ccc(S(=O)(=O)N(C)C)cc2)no1`: the cytotoxicity was -5.2% (inactive).
On to `Cc1nc2ccccn2c(=O)c1CCN1CCC(C(=O)c2ccc(F)cc2)CC1`, for which the cytotoxicity is -14.3% (inactive).

For the origin of these results see PubChem BioAssay AID430 (Sanford-Burnham Center for Chemical Genomics, 2006).
